These results are taken from PubChem BioAssay (NCI).

Among the test systems are DU-145 prostate; K-562 leukemia; MALME-3M melanoma; MDA-MB-231 breast; RXF 393 renal; SF-268 CNS; SF-295 CNS; SF-539 CNS; UACC-257 melanoma; M14 melanoma; HCT-15 colon; HT29 colon; SNB-75 CNS; SNB-19 CNS; U251 CNS; PC-3 prostate; SK-MEL-5 melanoma; UACC-62 melanoma; LOX IMVI melanoma; SK-MEL-28 melanoma.
Common to all, as to test: NCI-60 one-dose screen, 48 h (100 = growth as untreated, 0 = no growth, -100 = all killed)
Conditions in all cases: 10 µM unless noted

The panel holds about 83,000 compounds, 20% with a hit somewhere; the sample as a whole holds those more often.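 Results are percent growth after 48 hours of single-concentration exposure. 100 means growth as in untreated cells, lower positive values show inhibition; negative values down to -100 show cell death.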 Values without a mark were called inactive. Activity calls are given as the source filed them. How the source made its calls: active means growth percent below 10; inactive means the rest.

For `Cn1c(SCC(=O)c2ccco2)nc2ccccc2c1=O`, the growth in the assay on DU-145 prostate was 106%; with K-562 leukemia, 92%; with MALME-3M melanoma it was 98.3%; in the assay on MDA-MB-231 breast, 93.8%; with RXF 393 renal, 124%; with SF-268 CNS, 102%. Besides, the growth is 104% in the assay with SF-295 CNS; 96.6% in the assay on SF-539 CNS; 99.7% with UACC-257 melanoma; 97.2% in the assay with M14 melanoma; 84.9% with HCT-15 colon; 118% in the assay with HT29 colon. The growth in the assay on SNB-75 CNS was 86.2%; with SNB-19 CNS, 102%; with U251 CNS it was 105%; with PC-3 prostate, 93.6%; with SK-MEL-5 melanoma it was 98.1%; with UACC-62 melanoma, 87%. Besides, the growth is 95.2% with LOX IMVI melanoma and 108% in the assay with SK-MEL-28 melanoma.
On to `COc1ccc(C(=O)c2c(N)c(C#N)cn2-c2ccc(Cl)cc2Cl)cc1`, for which the growth in the assay with DU-145 prostate was 110%; in the assay on K-562 leukemia it was 93.6%; in the assay with MALME-3M melanoma, 96.9%; with MDA-MB-231 breast, 90.8%; with RXF 393 renal it was 97%; in the assay on SF-268 CNS, 100%. For the same compound, the growth in the assay with SF-295 CNS is 98.8%; with SF-539 CNS it was 102%; with UACC-257 melanoma it was 98.2%; in the assay with M14 melanoma it was 91.2%; in the assay on HCT-15 colon, 99.3%; with HT29 colon it was 98.5%. For the same compound, the growth in the assay with SNB-75 CNS is 91%; in the assay on SNB-19 CNS, 93.1%; in the assay on U251 CNS, 99.2%; in the assay with PC-3 prostate it was 95.7%; in the assay with SK-MEL-5 melanoma, 98.7%; in the assay with UACC-62 melanoma, 89.6%. Also, the growth in the assay on LOX IMVI melanoma was 84%; in the assay on SK-MEL-28 melanoma, 97.9%.
For `COc1ccc2c(c1)c(-c1nnc(N)nc1-c1c[nH]c3ccc(F)cc13)cn2C`, the growth is 70.4% in the assay with DU-145 prostate; 11.9% in the assay on K-562 leukemia; 75.7% in the assay with MALME-3M melanoma; 73.7% in the assay on MDA-MB-231 breast; 47.8% in the assay with RXF 393 renal; 54.2% in the assay with SF-268 CNS. Further, the growth in the assay with SF-295 CNS is 33%; in the assay with SF-539 CNS, 40.5%; in the assay with UACC-257 melanoma, 62.5%; with M14 melanoma it was 32.8%; with HCT-15 colon it was 27.7%; in the assay on HT29 colon, 11.1%. In addition, the growth in the assay on SNB-75 CNS was 24.3%; in the assay on SNB-19 CNS, 45.2%; in the assay on U251 CNS, 34.5%; in the assay on PC-3 prostate, 51.2%; with SK-MEL-5 melanoma, 35.4%; in the assay with UACC-62 melanoma, 35.9%. The growth in the assay on LOX IMVI melanoma was 42.7%; in the assay on SK-MEL-28 melanoma, 67.5%.
For `Cc1ccc(/C=N/Nc2nc(Nc3ccccc3)nc(Nc3ccc(S(N)(=O)=O)cc3)n2)cc1`, the growth was 65.1% with DU-145 prostate; 56.8% in the assay with K-562 leukemia; 91.8% in the assay on MALME-3M melanoma; 73.4% in the assay on MDA-MB-231 breast; -2.59% (active) with RXF 393 renal; 87.1% in the assay with SF-268 CNS. For the same compound, the growth in the assay on SF-295 CNS was 57.7%; in the assay on SF-539 CNS it was 44.7%; with UACC-257 melanoma, 101%; in the assay with M14 melanoma it was 72.8%; in the assay with HCT-15 colon it was 53.5%; in the assay on HT29 colon it was 54.8%. In addition, the growth in the assay with SNB-75 CNS was 67.7%; in the assay with SNB-19 CNS it was 77.6%; in the assay on U251 CNS it was 62.6%; with PC-3 prostate, 66.8%; in the assay with SK-MEL-5 melanoma it was 76%; with UACC-62 melanoma, 91.3%. For the same compound, the figures for the growth in the assay with LOX IMVI melanoma and in the assay with SK-MEL-28 melanoma were 54.9% and 75.7%, respectively.
For `CC(C)(C)c1cc(NC(=O)Nc2ccc(-c3cn4c5c(sc4n3)CCc3c[nH]cc3-5)cc2)no1`, the growth with DU-145 prostate is 32.6%; in the assay with K-562 leukemia, 1.04% (active); with MALME-3M melanoma, 0.464% (active); with MDA-MB-231 breast it was 30.3%; with RXF 393 renal, -24.4% (active); in the assay on SF-268 CNS, 32.7%. The growth was -56.5% (active) in the assay on SF-295 CNS; -4.46% (active) in the assay on SF-539 CNS; 32.3% in the assay with UACC-257 melanoma; 6.95% (active) in the assay on M14 melanoma; 5% (active) in the assay with HCT-15 colon; -66% (active) with HT29 colon. Further, the growth with SNB-75 CNS was -12.9% (active); in the assay with SNB-19 CNS, 21.7%; in the assay with U251 CNS, -14.6% (active); in the assay with PC-3 prostate it was 21.9%; in the assay with SK-MEL-5 melanoma, 19.1%; in the assay on UACC-62 melanoma, 49.9%. Besides, the growth in the assay on LOX IMVI melanoma was -22.5% (active); with SK-MEL-28 melanoma, 23.1%.
In the case of `O=C1/C(=C/C=C/c2ccco2)SC(=S)N1Cc1ccccc1`, the growth is 93.8% in the assay with DU-145 prostate; 71.2% in the assay with K-562 leukemia; 87.2% with MALME-3M melanoma; 92.7% with MDA-MB-231 breast; 95.3% in the assay with RXF 393 renal; 89.7% in the assay on SF-268 CNS. Further, the growth in the assay on SF-295 CNS was 97%; in the assay on SF-539 CNS, 101%; with UACC-257 melanoma, 91.6%; in the assay with M14 melanoma it was 92.1%; in the assay on HCT-15 colon it was 65%; in the assay on HT29 colon it was 110%. In addition, the growth was 84.7% in the assay with SNB-75 CNS; 89.2% with SNB-19 CNS; 92.3% in the assay with U251 CNS; 101% in the assay with PC-3 prostate; 98.8% in the assay on SK-MEL-5 melanoma; 82.1% in the assay with UACC-62 melanoma. The growth in the assay with LOX IMVI melanoma was 96.4%; with SK-MEL-28 melanoma, 101%.
Turning to `O=C(CCCCCCNC(=O)C(O)(O)C(F)(F)F)Nc1ccc(-c2ccccc2)cc1`, the growth was 12% in the assay on DU-145 prostate; 9.55% (active) in the assay on K-562 leukemia; 3.09% (active) with MALME-3M melanoma; 25% with MDA-MB-231 breast; -45% (active) with RXF 393 renal; -4.51% (active) in the assay on SF-268 CNS. For the same compound, the growth in the assay with SF-295 CNS was -32.1% (active); with SF-539 CNS, 19.7%; with UACC-257 melanoma, 14.8%; with M14 melanoma, 20.7%; with HCT-15 colon, 9.19% (active); in the assay on HT29 colon it was 4.75% (active). For the same compound, the growth with SNB-75 CNS was 40.4%; in the assay on SNB-19 CNS it was 15.2%; in the assay with U251 CNS, -3.64% (active); with PC-3 prostate, 28.7%; in the assay with SK-MEL-5 melanoma it was -41.5% (active); in the assay on UACC-62 melanoma, -61.4% (active). For the same compound, the growth is -77.4% (active) in the assay with LOX IMVI melanoma and 5.07% (active) with SK-MEL-28 melanoma.
